# Results taken from PubChem BioAssay AID1851 (National Center for Advancing Translational Sciences (NCATS), 2009).
# Out of some 16,000 compounds screened, about 5,700 (36%) were called active. Inconclusive results (about 24%) are left out. This is one part of the list. A number with no mark means an inactive call. Calls follow the shape of the dose curve; as a rule, active = well fitted curve in the direction sought with a large enough effect; inconclusive = small, poorly fitted or top-dose-only effect, or effect the other way; inactive = no such curve, though single readings can be large or run the other way.
# Biological target: Cytochrome P450 1A2 (Homo sapiens) (UniProt P05177)
# Assay: Cytochrome panel assay with activity outcomes
# Conditions: recombinant CYP, pro-luciferin dealkylation, luminescence, p450-cyp1a2; series mostly up to 57.1 µM; activity, negative = inhibition: at the top concentration
# % is scaled to controls: 0 for no effect and ±100 for the full control effect.
# Cytochrome P450 1A2 (Homo sapiens), sequence (P05177 whole entry, looked up): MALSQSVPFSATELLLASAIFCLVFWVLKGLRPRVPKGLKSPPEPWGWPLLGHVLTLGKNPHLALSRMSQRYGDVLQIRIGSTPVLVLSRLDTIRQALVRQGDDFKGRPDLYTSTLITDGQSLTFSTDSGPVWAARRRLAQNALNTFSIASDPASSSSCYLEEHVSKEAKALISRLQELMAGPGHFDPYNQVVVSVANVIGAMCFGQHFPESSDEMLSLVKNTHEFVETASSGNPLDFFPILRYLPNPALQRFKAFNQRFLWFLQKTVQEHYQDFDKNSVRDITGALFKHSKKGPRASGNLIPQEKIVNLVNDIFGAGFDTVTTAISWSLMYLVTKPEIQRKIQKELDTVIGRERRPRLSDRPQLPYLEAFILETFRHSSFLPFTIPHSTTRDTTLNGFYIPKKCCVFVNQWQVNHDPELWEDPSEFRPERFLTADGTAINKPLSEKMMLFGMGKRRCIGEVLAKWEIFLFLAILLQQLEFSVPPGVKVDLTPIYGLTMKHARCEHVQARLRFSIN
SMILES,AC50,"activity, negative = inhibition"
CCOC(=O)c1cnc(-c2ccccc2)nc1Oc1ccccc1,631 nM (active),–
Cc1c(Cl)cnc(NC(=O)COC(=O)CCS(=O)(=O)c2ccccc2)c1Cl,11200 nM (active),–
CCCc1nnc(SCC(=O)N2CCCCC2)n1CCCOC,–,-23.7%
OC[C@@H]1O[C@@H](n2cnc3c(N[C@@H]4C[C@@H]5CC[C@H]4C5)ncnc32)[C@@H](O)[C@H]1O,–,-14.4%
COc1ccc(NC(=O)c2ccc(COc3ccccc3)o2)cc1,2510 nM (active),–
c1ccc(Nc2nc(-c3ccoc3)nc3ccccc23)cc1,200 nM (active),–
COc1cccc(CC(C(=O)Nc2cc(C)ccc2C)c2nn[nH]n2)c1OC (stereo unspecified),3160 nM (active),–
CN(C)Cc1ccccc1-c1cncnc1NCc1cccs1,25100 nM (active),–
Cc1noc(C)c1-c1nccc(N2CCN(C)CC2)n1,2000 nM (active),–
CN(C)c1ncc2ncc(=O)n(Cc3cccs3)c2n1,1580 nM (active),–
O=C(NCCOC(=O)c1ccc(C(=O)OCCNC(=O)c2cccnc2)s1)c1cccnc1,–,-9.26%
CNCCCCCCCCSc1nc(C(C)C)ccc1C(=O)c1cccs1,31600 nM (active),–
CC(C)N(CCNC(=O)C1CCC(=O)N1Cc1ccc(F)cc1)Cc1ccccc1 (stereo unspecified),–,-25.1%
CNc1oc(-c2ccc(Cl)cc2)nc1C#N,1780 nM (active),–
CCC(C)(C(=O)NC1CCCC1)N(Cc1ccco1)C(=O)c1ccccn1 (stereo unspecified),–,-21.7%
COc1ccccc1CNc1ncncc1-c1ccccc1C(F)(F)F,15800 nM (active),–
COCCNc1ncnc2ccc(-c3cccc(OC)c3)cc12,794 nM (active),–
COc1ccc([C@@H]2Sc3ccccc3N(CCN(C)C)C(=O)[C@@H]2OC(C)=O)cc1,–,-20.6%
CCOCC(=O)Nc1cc(-c2cn3cccnc3n2)ccc1C,50.1 nM (active),–
N#C/C(=C/N1CCOCC1)c1ccccc1,891 nM (active),–
CCOC(=O)CC(NC(=O)c1cccs1)c1ccc(OCC)cc1 (stereo unspecified),12600 nM (active),–
Cc1cccc(OCCn2c(-c3ccco3)nc3ccccc32)c1,1580 nM (active),–
CCN(CC)c1ccc(/C=C/c2nc3ccccc3s2)cc1,2510 nM (active),–
Cc1ccc2cc(C(=O)O)c(C)nc2c1,–,-6.36%
Cc1ccc(CNC(=O)C2(NC(=O)Nc3ccc(C)cc3)CCCCC2)cc1,–,6.22%
CC(NC(=O)CN1CCCC1)C12CC3CC(CC(C3)C1)C2 (stereo unspecified),–,-12.1%

SMILES,AC50,"activity, negative = inhibition"
Cc1ccc(S(=O)(=O)N2CCC(C(=O)NCCCOC(C)C)CC2)cc1,–,-2.51%
CN(Cc1ccco1)c1cc(-c2cccc(C#N)c2)ncn1,794 nM (active),–
CCCCCCCCC[n+]1cccc2c3ccccc3ccc21,15800 nM (active),–
Cc1cnc(CNc2ncnc3ccc(-c4ccc5c(c4)OCO5)cc23)cn1,398 nM (active),–
CNc1nc(-c2cccc(NS(C)(=O)=O)c2)nc2ccccc12,398 nM (active),–
CC(C)=CCC/C(C)=C/CO/N=C1/C[C@@H](O)[C@@H](O)[C@@H]2[C@@H]3C(=O)N(C[C@@H]4CCCO4)C(=O)[C@H]3CC[C@@H]12,–,-6.43% [at 11.4 µM]
COCCn1c(=O)c(-c2ccc(F)cc2)nc2cnc(Oc3ccccc3)nc21,794 nM (active),–
S=c1[nH]c2cc(Cl)ccc2s1,2000 nM (active),–
O=C1c2ccccc2C(=O)N1CC(=O)N1c2ccccc2CCc2ccccc21,–,-13.2%
CO[C@H]1COC(=O)[C@@H](C)COC(=O)[C@@H](Cc2ccccc2)NC(=O)C/C=C\[C@H]1C,–,4.52% [at 11.4 µM]
Cc1ccc(C(C(=O)NCc2ccco2)N(C(=O)CNC(=O)c2cccs2)c2ccc(C)cc2C)cc1 (stereo unspecified),–,-8.95%
Fc1ccccc1OCCCCSc1ncccn1,14100 nM (active),–
O=S(=O)(c1ccccc1)N1CCC2(CCN(Cc3nccs3)CC2)CC1,–,1.6%
CC(=O)Nc1ccc(NC(=O)Cn2c(-c3ccc(F)cc3)cnc2SCC(=O)Nc2c(C)cccc2C)cc1,–,1.9%
N#Cc1ccc(CN2CCC3(CC2)CCN(C(=O)c2csnn2)CC3)cc1,–,12.3%
COc1ccc2c(C)cc(N3CCOCC3)nc2c1,2510 nM (active),–
O=C(CC1CCCC1)Nc1ccc2c(c1)CCC2,15800 nM (active),–
OCCN(CCO)c1ncnc2nc[nH]c12,–,-9.2% [at 11.4 µM]
CCN(CC)CCOC(=O)c1cc(Cl)c(N)cc1OC,12600 nM (active),–
N[C@H](CCC(=O)NCS(=O)(=O)O)C(=O)O,–,-1.79%
Cc1ccc(-n2c(C)nc3c(cnn3-c3ccc(F)cc3)c2=O)cc1C,2510 nM (active),–
O=C(N/N=C/c1cccc(OCc2ccccc2)c1)c1cccs1,2240 nM (active),–
O=C(O)CCC(=O)N1CCOc2ccc(Cl)cc21,–,-13.1%
CS(=O)(=O)Nc1cccc(-c2nc(Nc3ccncc3)c3ccccc3n2)c1,631 nM (active),–
Clc1ccc(CSc2nnc(-c3sccc3-n3cccc3)o2)cc1,2820 nM (active),–
COC(=O)c1ccc(NC(=S)N2CCN(Cc3cccc(C)c3)CC2)cc1,–,-18.6%

SMILES,AC50,"activity, negative = inhibition"
C[n+]1ccccc1/C=N\O,–,-6.64% [at 25.6 µM]
CC(=O)OC[C@@H]1O[C@@H](O/N=C2/C[C@@H](O)[C@@H](O)[C@@H]3[C@@H]4C(=O)N(Cc5ccccc5)C(=O)[C@H]4CC[C@@H]23)[C@H](OC(C)=O)[C@H](OC(C)=O)[C@@H]1OC(C)=O,–,-3.54% [at 11.4 µM]
Cn1c(SCC(=O)Nc2ccccc2)nc(O)cc1=O,–,-9.92%
COc1cc(/C=N/NC(=O)c2cccs2)ccc1OCc1ccccc1,794 nM (active),–
Cc1sc2ncn(CC(=O)NCCCC(=O)N3CCN(c4ncccn4)CC3)c(=O)c2c1C,–,-23.7%
CC1CCCCN1c1nc(-c2ccncc2)nc2ccccc12 (stereo unspecified),355 nM (active),–
N#Cc1c(-c2ccc3c(c2)OCO3)ccn2nc(-c3cccc(C(F)(F)F)c3)nc12,56.2 nM (active),–
C=CCOc1ccccc1OC[C@H](O)CNC(C)C,5010 nM (active),–
CC1=C(C(=O)O)N2C(=O)[C@@H](NC(=O)[C@@H](N)C3=CCC=CC3)[C@@H]2SC1,–,-0.757%
Cc1oc2c(C)c(O)ccc2c(=O)c1-c1ccc2ccccc2n1,2240 nM (active),–
O=C1[C@H]2[C@H]3[C@H](O)[C@H](O)C/C(=N/OCc4ccccc4)[C@@H]3CC[C@@H]2C(=O)N1Cc1ccc2c(c1)OCO2,–,-8.98% [at 11.4 µM]
O=C(Nc1cccn(Cc2ccc(F)cc2)c1=O)NC1CCCCC1,22400 nM (active),–
CCOc1cc(NC(=O)c2ccccc2[N+](=O)[O-])c(OCC)cc1NC(=O)CC(C)C,–,-11.8%
CCOC(=O)c1ccc(-c2ccc(CO)o2)cc1,2510 nM (active),–
CCC[C@@H]1C[C@@]1(CCC)C(NC(=O)c1ccccc1)c1cccc(Cl)c1 (stereo partly specified),–,-9.7%
COc1cccc(-c2cc(NCCc3c[nH]c4ccc(OC)cc34)ncn2)c1,794 nM (active),–
Cc1ccc(OC(=O)c2ccc(N3CCOCC3)c([N+](=O)[O-])c2)cc1,–,-58.9%
S=C(S)N1CCCC1,12600 nM (active),–
COc1ccc(-c2csc3c2[N+]2=CCC=C2C3=O)cc1,501 nM (active),–
O=S(=O)(c1ccc(Cl)cc1)c1cnc(-c2cccnc2)nc1-c1ccccc1,–,-29.7%
O=C(c1cc(C(F)(F)F)cc(C(F)(F)F)c1)N1CCC2(CC1)CN(c1ccccc1)C2,–,-15.7%
CCCCCCC/C=C\CCCCCCCCC(=O)O,31600 nM (active),–
O=C(O)c1ccc(/C=N\N=C2c3ccccc3-c3ccccc32)cc1,126 nM (active),–
Cn1nc(C(=O)NC2CCCCC2)c2ccccc2c1=O,12600 nM (active),–
CCOC(=O)c1sc(NC(=O)CSc2n[nH]c(-c3ccc(Cl)cc3Cl)n2)c(C#N)c1C,14100 nM (active),–
CCOc1ccc(NC(=O)C(=O)NCC2CCCN2CC)cc1 (stereo unspecified),inactive,–

SMILES,AC50,"activity, negative = inhibition"
COC(=O)N1CCC2(CCCN(C(=O)Nc3ccccc3)C2)CC1,–,3.75%
COc1ccc(-c2nc3cnc(N4CCNCC4)nc3n(C3CC3)c2=O)cc1,6310 nM (active),–
CC(C)OCCCNC(=O)C1CC(=O)N(C2CCCCCCC2)C1 (stereo unspecified),–,-16.6%
Cn1c(=O)c2[nH]c(CCCCc3nc4c([nH]3)c(=O)n(C)c(=S)n4C)nc2n(C)c1=S,–,-13.8% [at 2.29 µM]
COc1ccc(-c2nc3cnc(N4CCN(C)CC4)nc3n(CCC#N)c2=O)cc1,–,-15.1%
COc1ccc(OC)c(/C=N/NC(=O)c2csc3ccccc23)c1,3160 nM (active),–
CS(=O)(=O)Nc1cccc(-c2nc(Nc3ccc(F)cc3)c3ccccc3n2)c1,794 nM (active),–
O=c1[nH]c(=S)c2[nH]c(=O)n(-c3ccccc3)c2[nH]1,–,-1.84% [at 11.4 µM]
CC(C)c1ccc(C(=O)CC2(O)C(=O)N(CN3CCOCC3)c3ccccc32)cc1 (stereo unspecified),–,-15.9%
Cc1noc(C)c1C(=O)N1CCC[C@@]2(CCN(Cc3ccccc3)C2)C1,–,5.42%
CCn1ccc(C(=O)NC2=C(C#N)CCC2)n1,6310 nM (active),–
Cc1ccc(-n2c(CCC(=O)O)ccc2-c2cccs2)cc1C,14100 nM (active),–
COCCn1c(=O)c(-c2cc(F)cc(F)c2)nc2cncnc21,2000 nM (active),–
Cc1cc(C)cc(-n2c(C)cc(C=C(C#N)C#N)c2C)c1,–,-17.1%
CN(Cc1ccco1)c1ncnc2ccc(-c3cccnc3)cc12,316 nM (active),–
CN1CCN(C(=O)C(C(=O)c2ccc(F)cc2)n2ccccc2=O)CC1 (stereo unspecified),–,-0.425%
O=C(OCCNC(=O)c1ccc2ccccc2n1)c1ccc(F)cc1,1120 nM (active),–
O=S(=O)(O)CCCc1cccc2ccccc12,–,-16.7% [at 2.29 µM]
O=c1[nH]ncc2c3ccccc3n(Cc3ccccc3)c12,1000 nM (active),–
O=C1C2Sc3[nH]c(=O)sc3C(c3ccccc3)C2C(=O)N1c1ccc(Cl)cc1 (stereo unspecified),–,-26.8%
C[C@@H]1NC(=O)[C@@H](C)COC(=O)[C@H](C)NC(=O)[C@@H](C)COC1=O,–,0.211% [at 11.4 µM]
Cc1sc2ccccc2[n+]1CCC(C)S(=O)(=O)[O-] (stereo unspecified),inactive,–
COc1ccc(OC)c(CNC(=O)CCNC(=O)Cn2ccc3ccccc3c2=O)c1,–,-21.6%
